Measured values reported in publication PMC5540273 (PLoS ONE, 2017).

Assays:
Conditions in all cases: concentration: 1 μM, replicates: in singlicate; n = 1
[1] = tested on: MAP3K15
[2] = tested on: MAP3K1
[3] = tested on: MAP3K2
[4] = tested on: MAP3K3
[5] = tested on: MAP3K4
[6] = tested on: MAP4K2
[7] = tested on: MAP4K3
[8] = tested on: MAP4K4
[9] = tested on: MAP4K5
[10] = tested on: MAPKAPK2
[11] = tested on: MAPKAPK5
[12] = tested on: MARK1
[13] = tested on: MARK2
[14] = tested on: MARK3
[15] = tested on: MARK4
[16] = tested on: MAST1
[17] = tested on: T1, MEK1
T1 construct: gene MAP2K1

[18] = tested on: T2, MEK2
T2 construct: gene MAP2K2

[19] = tested on: T3, MEK3
T3 construct: gene MAP2K3

[20] = tested on: T4, MEK4
T4 construct: gene MAP2K4
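Further: KINOMEscan kinase panel screen.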

Structure (SMILES)	%Inh [1] [%]	%Inh [2] [%]	%Inh [3] [%]	%Inh [4] [%]	%Inh [5] [%]	%Inh [6] [%]	%Inh [7] [%]	%Inh [8] [%]	%Inh [9] [%]	%Inh [10] [%]	%Inh [11] [%]	%Inh [12] [%]	%Inh [13] [%]	%Inh [14] [%]	%Inh [15] [%]	%Inh [16] [%]	%Inh [17] [%]	%Inh [18] [%]	%Inh [19] [%]	%Inh [20] [%]
Nc1ncc(-c2ccc3nccc(-c4ccncc4)c3c2)cc1S(=O)(=O)N1CCOCC1 [GSK1627798]	0	7	19	0	9	0	0	0	3	14	0	0	0	0	0	0	0	0	24	52
O=C(Nc1cccc(Oc2ccc3nc(NC(=O)C4CC4)cn3n2)c1)c1ccccc1C(F)(F)F	0	0	0	8	26	0	64	8	29	0	0	0	6	21	12	0	69	82	17	0
COC(=O)Nc1nc2ccc(Oc3ccc(NC(=O)Nc4cc(C(F)(F)F)ccc4F)cc3)cc2n1C.Cl [GW692089]	0	2	0	0	0	0	0	0	0	6	0	0	0	0	2	23	0	1	0	0
CCS(=O)(=O)c1ccc(OC)c(Nc2nccc(-c3c(-c4cccc(NC(=O)c5c(F)cccc5F)c4)nn4ncccc34)n2)c1 [GSK326180]	0	10	6	0	7	0	22	3	0	34	0	6	22	0	9	0	31	18	2	25
c1ccc(-c2cnc3nccnn23)cc1 [AH20685]	0	0	0	0	21	0	0	0	0	0	0	0	0	0	0	0	0	0	0	2
COCCOCCOc1cc2ncc3c4ccc(C#N)cc4[nH]c3c2cc1OC	65	0	0	4	17	11	39	42	19	0	0	0	13	7	0	69	48	80	12	0
CN(c1ccc(NC(=O)Nc2cc(C(F)(F)F)ccc2F)cc1)c1ccnc(Nc2ccc(S(N)(=O)=O)cc2)n1 [GW809893]	0	33	7	15	72	26	96.8	97.7	99.2	0	0	7	22	2	1	18	0	19	51	67
COc1ccc(-c2coc3ccc(-c4nnc(SCc5ccc(OC)c(C(F)(F)F)c5)o4)cc23)cc1	0	0	10	0	0	0	0	6	0	0	23	5	2	0	4	13	13	22	10	30
Cl.Cl.NCC(NC(=O)c1cc(-c2ccccc2)c(-c2ccnc3[nH]ccc23)s1)c1ccccc1 (centres unmarked) [GSK1321561]	0	22	27	0	0	64	0	98	24	0	0	0	0	11	3	0	5	0	51	42
Cl.Cl.NCC(NCc1ccc(-c2ccnc3[nH]ccc23)s1)c1ccccc1 (centres unmarked) [GSK1321565]	0	0	63	29	0	64	2	0	0	0	0	0	0	0	0	11	0	0	49	18
